# Assay results from the supplement of paper PMC8540655.
# A number with no mark means an inactive call.
# Test system: Aedes aegypti larvae
# Assay: larval motility relative to same well at 0 h (fraction); higher = more motile (less active compound), active = 0.4 or less
# Settings: 10 µM
# Summary of the method: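 Larvae (Aedes aegypti, hatched in pond salt solution with yeast at 25 °C and taken 18–24 h later) were plated at about 10 per 100 µL well. Compounds at 10 µM in 1% v/v DMSO were imaged with INVAPP at 0, 2 and 24 h, alongside solvent and larvicide controls on each plate. Reported relative motility is each well's score over its own starting score, as a median of three independent larval batches.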
Structure (SMILES),larval motility (2 h),larval motility (24 h)
O=S(=O)(NCB(O)O)c1ccc(-c2nnn[nH]2)cc1C(F)(F)F,0.999,1.46
CCc1cc(CCC(=O)Nc2ccccc2O)c(=O)[nH]c1C,0.689,0.991
CC[N+]1(C/C2=C/CCCCCC2)CCC(NC(=O)C2c3cc(Cl)ccc3Oc3ccc(Cl)cc32)CC1 (centres undefined),1.22,0.723
CCc1nc(N)nc(N)c1C#CCc1ccccc1,0.589,0.658
O=C(O)COc1cccc2c1CC[C@](O)(COC(=O)N(c1ccccc1)c1ccccc1)C2,0.909,0.745
COc1ccc2sc3c(c2c1)NC(C)CNC3=O (centres undefined),0.748,0.959
COc1cccc(N2CCN(C3=Nc4c(F)cccc4[C@H](CC(=O)O)N3c3cc(C(F)(F)F)ccc3OC)CC2)c1,1.02,1.01
COC(=O)Nc1nc2cc(Sc3ccccc3)ccc2[nH]1,0.997,0.306 (active)
CN(O)C(=O)c1cc2c(CN3CCC[C@H]3C(N)=O)cn(Cc3ccc(F)cc3)c2cn1,0.668,1.08
CC(C)(C)c1ccc(Oc2ccc(N)cc2)cc1,0.91,1.33
O=C(NCCN1CCCCC1)c1cccc(C(F)(F)F)c1,0.912,1.4
O=C(Nc1ccccc1C(=O)O)c1cccc(Oc2ccccc2)c1,0.522,1.44
NCC(=O)Nc1ccc(-n2nc(C(F)(F)F)cc2-c2ccc3c(ccc4ccccc43)c2)cc1,0.799,1.81
COc1ccc(OCc2ccc(COc3c(Cl)cccc3Cl)cc2)c(Cl)c1,1.19,1.03
Cc1cc(CCCOc2c(C)cc(-c3noc(C(F)(F)F)n3)cc2C)on1,1.46,0.903
O=C(CP(=O)(O)O)NCCc1cccc(Oc2ccccc2)c1,2.12,1.06
N#Cc1cc([N+](=O)[O-])ccc1Oc1ccccc1Cl,1.05,1.15
CCc1cc(Cc2cnc(N)nc2N)cc2c1N(C)CCC2C (centres undefined),0.948,0.898
COC(=O)Nc1nc2c(C)cccc2[nH]1,0.678,0.778
c1cc(CN2CCCNCCNCCCNCC2)ccc1CN1CCCNCCNCCCNCC1,0.964,0.915
COc1cc(C)c2c(Oc3cccc(C(F)(F)F)c3)c(OC)cc(NC(C)CCCN)c2n1 (centres undefined),0.654,0.385 (active)
O=C(/C(=C/c1ccc(Cl)cc1Cl)n1ccnc1)c1ccc(Cl)cc1,0.446,1.04
NS(=O)(=O)c1ccc(NC(=O)NC(c2ccccc2)c2ccccc2)cc1,0.491,0.689

Structure (SMILES),larval motility (2 h),larval motility (24 h)
CN(C)c1[nH]c(=O)ncc1F,1.24,1.3
CCOc1ccc(/C=N/NC(=O)C2CC2c2ccc(C(C)(C)C)cc2)cc1OCC (centres undefined),1.29,1.4
CN(C)CC(=O)Nc1ccc2[nH]c(=O)c3ccccc3c2c1,0.338 (active),0.463
O=S(=O)(Nc1ccccc1)c1ccc(NC(=S)Nc2ccccc2)cc1,0.779,0.792
CC(=O)O[C@H]1C[C@@]2(C)[C@@H](C[C@@H](O)[C@H]3[C@@]4(C)CC[C@@H](O)[C@@H](C)[C@@H]4CC[C@@]32C)/C1=C(\CCC=C(C)C)C(=O)O,0.95,0.825
O=C(Nc1[nH]c(=O)ncc1F)c1ccccc1,0.527,0.773
O=C(O)c1cc(-c2ccccc2)nc2ccccc12,0.53,0.971
C[C@H]1COc2c(N3CCN(C)CC3)c(F)cc3c(=O)c(C(=O)O)cn1c23,0.447,0.712
C[C@H](c1cccc2ccccc12)N(C)Cc1ccccc1,1.02,1.26
O=C(NCc1ccccc1Cl)c1cnc2ccccc2n1,1.23,0.674
N=C(N)NCCCCC(=O)Nc1cc(C(F)(F)F)cc(NC(=O)c2cc(C(=O)Nc3cc(C(F)(F)F)cc(NC(=O)CCCCNC(=N)N)c3O[C@@H]3CCNC3)ncn2)c1O[C@@H]1CCNC1,0.425,0.764
NC(=O)c1cnc2ccc(S(=O)(=O)c3ccccc3)cc2c1Nc1ccc(O)cc1,1.25,1.01
CCc1c(OCC2CCC2)c2cc(F)ccc2[nH]c1=O,1.07,1.08
CCc1cc(CCCOc2c(C)cc(-c3noc(C(F)(F)F)n3)cc2C)on1,0.695,0.658
NCCCc1ccccc1C(=O)Nc1ncc([N+](=O)O)s1,0.869,0.646
Nc1nc(Nc2ccc3nc(-c4ccc(F)cc4)cc(N)c3c2)cc(-c2ccccc2)n1,0.547,0.261 (active)
Cc1cc(C2CCCCC2)n(O)c(=O)c1,0.66,1.09
Nc1cnn(C2OC(CO)C(O)C2O)c(=O)n1 (centres undefined),1.16,1.33
Cc1cccc(C)c1C(=O)Nc1nc(-c2ccccn2)cc2ccccc12,0.564,1.01
Nc1nc2c(Cc3cccnc3)c[nH]c2c(=O)[nH]1,0.722,0.771
CNCC(=O)OCc1cccnc1N(C)C(=O)OC(C)[n+]1cnn(C[C@](O)(c2cc(F)ccc2F)[C@@H](C)c2nc(-c3ccc(C#N)cc3)cs2)c1 (some centres undefined),1.02,0.736
NC1C2CC3CC(C2)CC1C3 (centres undefined),0.973,1.31
COC(=O)Nc1nc2cc(S(=O)c3ccccc3)ccc2[nH]1 (centres undefined),0.769,0.934

Structure (SMILES),larval motility (2 h),larval motility (24 h)
Cc1cc(Nc2ccc(F)cc2)nc(SCc2nc3ccccc3[nH]2)n1,0.661,0.622
COc1ccc(C[C@@H](C)[C@@H](C)Cc2ccc(OC)c(OC)c2)cc1OC,0.799,0.813
O=c1cc(OCc2ccccc2)ccn1Cc1ccccc1,1.27,1.69
N#CCN1C(=O)COc2cc(F)c(N3C(=O)c4ccccc4C3=O)cc21,0.915,1.91
CC(=O)NC[C@H]1CN(c2ccc(N3CCSCC3)c(F)c2)C(=O)O1,0.531,1.07
C(=C\c1nc2ccccc2[nH]1)/c1ccc2c(c1)OCO2,0.765,1.01
COc1ccc2c(c1)cc(CNC(=O)c1cc3ccccc3o1)n2CC(=O)O,0.674,0.871
Nc1nc(C(F)(F)F)cc2c1[nH]c(=O)n2Cc1ccccc1,0.857,0.614
CN1c2ccc(Cl)cc2N(c2ccccc2)C(=O)c2cn(Cc3ccc(CN4CCOCC4)cc3)nc21,0.674,0.985
O=C(O)c1cc(-c2ccc(Br)cc2)nc2ccc(Cl)cc12,1.05,0.76
COC1CC2CCC(C)C(O)(O2)C(=O)C(=O)N2CCCCC2C(=O)OC(C(C)CC2CCC(OCCO)C(OC)C2)CC(=O)C(C)/C=C(\C)C(O)C(OC)C(=O)C(C)CC(C)/C=C/C=C/C=C/1C (centres undefined),0.921,1.02
O=C(Nc1ccc(N2CCN(C(=O)c3ccccc3)CC2)cc1)c1ccc2c(c1)OCO2,0.946,0.971
CCOC(=O)N[C@@H]1CC[C@@H]2[C@@H](C1)C[C@H]1C(=O)O[C@H](C)[C@H]1[C@H]2/C=C/c1ccc(-c2cccc(F)c2)cn1,1.18,0.624
C[C@H]1CC[C@@]2(O)C(C)(C)[C@@H]3CC[C@@]2(C)[C@H]1C3,0.756,0.757
O=[N+]([O-])c1cn2c(n1)OC[C@@H](OCc1ccc(OC(F)(F)F)cc1)C2,1.12,1.3
CS(=O)(=O)c1ccc(Oc2ccc(Cl)cc2)cc1,0.907,1.02
OC1O[C@H](CSc2ccc(F)cc2)[C@@H](O)[C@H]1O (some centres undefined),1.09,1.32
Oc1c(C(Nc2nc3ccccc3s2)c2ccc(OC(F)F)cc2)ccc2cccnc12 (centres undefined),0.53,1.26
CC(C)(C)c1ccc(OCCn2nc(C(=O)O)c3ccccc3c2=O)cc1,2.82,3.46
N[C@@H]1CN(c2c(F)cc3c(=O)c(C(=O)O)cn([C@@H]4C[C@@H]4F)c3c2Cl)CC12CC2,0.745,1.11
COc1ccc(SCC(=O)N2c3ccccc3Sc3ccccc32)cc1,0.631,1.01
